These results are taken from PubChem BioAssay (EPA / NIEHS).

Results filed as inconclusive are left out. Calls of active or inactive are those of the source. The calls were made as follows, unless noted: active = hit-call score of the fitted dose curve at least 0.9, where 1 is the maximum; inactive = score below 0.9.

Assay [1] can be described thus: ATG_NFI_CIS: Attagene CIS-FACTORIAL HepG2 Assay for human Nuclear Factor I (NFI) (AID 2282989). The conditions noted are these: HepG2 cis-regulatory reporter, NFI response element transcription; actives raise or lower the signal. In short, it runs like this: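 Read-out: reporter mRNA via RT-PCR plus capillary electrophoresis with fluorescence detection. Transiently transfected HepG2 (endogenous TF activity on cis promoters), 24 h compound exposure; gain or loss of signal fitted against DMSO.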

Assay [2] addresses Myc proto-oncogene protein (Homo sapiens) (UniProt P01106). As to the kind of experiment: ATG_Myc_CIS: Attagene CIS-FACTORIAL HepG2 Assay for human Myelocytomatosis (Myc) Proto-Oncogene Transcription Factor (AID 2282990). The conditions noted are these: HepG2, Attagene cis-reporter transcription factor activity; actives raise or lower the signal. An outline of the steps: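 After 24 h chemical treatment of HepG2 cells carrying multiplexed cis-regulated reporter constructs, reporter transcripts quantified by RT-PCR and capillary electrophoresis of fluorescent fragments. Gain or loss fitted against DMSO baseline.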

A short description of assay [3]: ATG_NRF2_ARE_CIS: Attagene CIS-FACTORIAL HepG2 Assay for human Nuclear Factor Erythroid 2 Related Factor 2 (NFR2) response to Antioxidant Response Elements (ARE) (AID 2282992).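 As to AC50: reporter mRNA level measured by RT-PCR and capillary electrophoresis fluorescence.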 As to conditions: HepG2 Attagene ARE/NRF2 reporter, transcription factor activity; actives raise or lower the signal. An outline of the steps: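 Fluorescence intensity of reporter-specific cDNA fragments, separated by capillary electrophoresis, reflects mRNA induction in transfected HepG2 cells at 24 h. Activity is fitted bidirectionally, DMSO serving as baseline.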

Assay [4] is described as follows: ATG_Oct_MLP_CIS: Attagene CIS-FACTORIAL HepG2 Assay for human Octamer-Binding Transcription Factor (Oct) (AID 2282993). The conditions noted are these: HepG2 Attagene cis-factorial Oct reporter, mRNA; actives raise or lower the signal. An outline of the steps: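 Read-out: reporter mRNA via RT-PCR plus capillary electrophoresis of 6-FAM-labelled fragments. Transiently transfected HepG2, 24 h exposure, endogenous TF activity on cis elements. Gain or loss of signal fitted relative to DMSO.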

Assay [5] concerns the target Cellular tumor antigen p53 (Homo sapiens) (UniProt P04637). Put plainly: ATG_p53_CIS: Attagene CIS-FACTORIAL HepG2 Assay for human p53 Transcription Factor (AID 2282994). The conditions noted are these: HepG2 p53 cis-element reporter, Attagene mRNA; actives raise or lower the signal. In short, it runs like this:
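Transiently transfected HepG2 (multiple cis reporter transcription units); exposure 24 h; reporter RNA via RT-PCR, 6-FAM extension, 2 h HpaI digest at 37 C, CE detection; DMSO baseline.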

The target in assay [6] is human Peroxisome Proliferator-activated Receptor alpha (PPARa), PPARA (gene 5465) (UniProt Q07869). Put plainly: ATG_PPARa_TRANS: Attagene TRANS-FACTORIAL HepG2 Assay for human Peroxisome Proliferator-activated Receptor alpha (PPARa) (AID 2283001; active = hit-call score of the fitted dose curve at least 0.9, where 1 is the maximum;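 as to AC50: potency for gain of reporter signal over DMSO so agonist or activator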). In short, it runs like this: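 Reporter transcripts quantified by RT-PCR plus capillary electrophoresis after 24 h treatment, fitted upward relative to DMSO. Cells: human HepG2 transiently carrying multiple GAL4-UAS reporter units driven by NR-Gal4 chimeras.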

Assay [7] addresses human Retinoic Acid Receptor beta (RARb), RARB (gene 5915) (UniProt P10826). Put plainly: ATG_RARb_TRANS: Attagene TRANS-FACTORIAL HepG2 Assay for human Retinoic Acid Receptor beta (AID 2283004; active = hit-call score of the fitted dose curve at least 0.9, where 1 is the maximum). An outline of the steps: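 Induction of reporter mRNA from a chimeric RARb-Gal4 construct was measured by RT-PCR, FAM labelling, HpaI digestion and capillary electrophoresis. Measurements followed 24 h compound treatment of transiently transfected human HepG2 liver cells, with DMSO as baseline.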

The target of assay [8] is human RAR-related Orphan Receptor gamma (RORg), RORC (gene 6097) (UniProt P51449). Put plainly: ATG_RORg_TRANS: Attagene TRANS-FACTORIAL HepG2 Assay for human RAR-related Orphan Receptor gamma (RORg) (AID 2283011; active = hit-call score of the fitted dose curve at least 0.9, where 1 is the maximum;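 as to AC50: potency for induction of reporter transcripts above DMSO so activators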). An outline of the steps:
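Reporter transcripts from a transfected RORg-GAL4 chimera in HepG2 cells were quantified 24 h after dosing by RT-PCR, 6-FAM labelling, HpaI digestion and capillary electrophoresis; increases over DMSO baseline were fitted.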

Assay [9] can be described thus: BSK_3C_uPAR: BioMAP Diversity Plus: 3C Assay for Urokinase-type plasminogen activator receptor (uPAR) Biomarker Activity (AID 2282998). The conditions noted are these: BioMAP 3C HUVEC, uPAR biomarker ELISA; actives raise or lower the signal. An outline of the steps:
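HUVEC primary cells; 24 h post-dose; uPAR by ELISA; gain or loss of signal fitted bidirectionally vs DMSO baseline.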
Background: ELISA stands for enzyme-linked immunosorbent assay.

A short description of assay [10]: BSK_3C_VCAM1: BioMAP Diversity Plus: 3C Assay for Vascular cell adhesion molecule 1 (VCAM1) Biomarker Activity (AID 2282999). The conditions noted are these: BioMAP 3C HUVEC, VCAM1 ELISA, cytokine-stimulated; actives raise or lower the signal. In short, it runs like this:
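Activity fitted in both directions relative to DMSO, with ELISA measurement of the surface marker on primary HUVEC (3C) at 24 h post-treatment; parallel SRB staining (0.1% SRB, TCA-fixed, 560 nm) flagged overt cytotoxicity.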

A short description of assay [11]: BSK_4H_Eotaxin3: BioMAP Diversity Plus: 4H Assay for Eotaxin 3 Biomarker Activity (AID 2283000).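 Also: CCL26 protein level quantified by ELISA in parallel with SRB cytotoxicity check.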 As to conditions: primary human endothelial cells (HUVEC); actives raise or lower the signal. An outline of the steps: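 Human umbilical vein endothelial cells (BSK_4H system) dosed with test chemical; Eotaxin-3 (CCL26) measured by ELISA 24 h after dosing. Bidirectional curve fitting relative to DMSO negative control as baseline.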

Read-out in assay [12]: Intercellular Adhesion Molecule 1 (ICAM1), ICAM1 (gene 3383)
As to the kind of experiment: BSK_3C_ICAM1: BioMAP Diversity Plus: 3C Assay for Intercellular Adhesion Molecule 1 (ICAM1) Biomarker Activity (AID 2283003). The conditions noted are these: primary human endothelial cells (HUVEC); actives raise or lower the signal. In short, it runs like this:
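ELISA readout of ICAM1 in human umbilical vein endothelial cells in the 3C system, taken 24 h post-dose. Gain or loss of signal versus DMSO was fitted in both directions, with SRB total-protein staining run in parallel.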

The nature of assay [13]: BSK_3C_Proliferation: Cell Proliferation Assessment in the BioMAP Diversity Plus: 3C Assay (AID 2283006). As to conditions: primary human endothelial cells (HUVEC). An outline of the steps: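 Proliferation as total protein: sulforhodamine B (0.1%) stain of TCA-fixed subconfluent human umbilical vein endothelial cells, absorbance 560 nm, 48 h after dosing. Activity fitted in both directions against DMSO baseline.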

The target of assay [14] is Nuclear receptor subfamily 1 group I member 2 (Homo sapiens) (UniProt O75469). As to the kind of experiment: ATG_PXR_TRANS: Attagene TRANS-FACTORIAL HepG2 Assay for human Pregnane X Receptor (PXR) (AID 2283008; active = hit-call score of the fitted dose curve at least 0.9, where 1 is the maximum). An outline of the steps:
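Transient HepG2 transfectants carrying multiplexed reporter transcription units; PXR activity read through a Gal4 chimera. 24 h exposure. RT-PCR/CE fluorescence; upward curve fit referenced to DMSO.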

Assay [15] addresses human RAR-related Orphan Receptor beta (RORb), RORB (gene 6096) (UniProt Q92753). As to the kind of experiment: ATG_RORb_TRANS: Attagene TRANS-FACTORIAL HepG2 Assay for human RAR-related Orphan Receptor beta (RORb) (AID 2283010; active = hit-call score of the fitted dose curve at least 0.9, where 1 is the maximum). In short, it runs like this: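 Read-out is reporter mRNA induction, quantified by RT-PCR with fluorescent capillary electrophoresis, 24 h post-dose in transiently transfected HepG2 expressing exogenous NR-Gal4 chimera. Activity fitted upward versus DMSO.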

The target of assay [16] is human Peroxisome Proliferator-activated Receptor delta (PPARd), PPARD (gene 5467) (UniProt Q03181). Put plainly: ATG_PPARd_TRANS: Attagene TRANS-FACTORIAL HepG2 Assay for human Peroxisome Proliferator-activated Receptor delta (PPARd) (AID 2283002; active = hit-call score of the fitted dose curve at least 0.9, where 1 is the maximum). In short, it runs like this:
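Read-out is induced reporter mRNA, quantified by RT-PCR with fluorescent labelling and capillary electrophoresis after 24 h dosing. Cells are HepG2 transiently carrying multiple GAL4-UAS reporter units driven by exogenous NR-GAL4 chimeras; DMSO serves as baseline.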

Assay [17] deals with Peroxisome proliferator-activated receptor gamma (Homo sapiens) (UniProt P37231). As to the kind of experiment: ATG_PPARg_TRANS: Attagene TRANS-FACTORIAL HepG2 Assay for human Peroxisome Proliferator-activated Receptor-gamma (PPARg) (AID 2283007; active = hit-call score of the fitted dose curve at least 0.9, where 1 is the maximum). In short, it runs like this:
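Human hepatoma HepG2, transient MRTU transfection, 24 h treatment. mRNA reporter signal by RT-PCR plus capillary electrophoresis, fluorescence detection; fitted for increase over DMSO negative control.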

Assay [18] has as its target human Retinoic Acid Receptor gamma (RARg), RARG (gene 5916) (UniProt P13631). As to the kind of experiment: ATG_RARg_TRANS: Attagene TRANS-FACTORIAL HepG2 Assay for human Retinoic Acid Receptor gamma (RARg) (AID 2283009; active = hit-call score of the fitted dose curve at least 0.9, where 1 is the maximum). In short, it runs like this: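 Transactivation of exogenous RARg-Gal4 fusion measured as reporter transcript induction after 24 h in transfected HepG2 cells. RNA reverse-transcribed, amplified, fluorescently labeled and resolved by capillary electrophoresis; increase relative to DMSO.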

Assay [19] is described as follows: ATG_NF_kB_CIS: Attagene CIS-FACTORIAL HepG2 Assay for human Nuclear Factor Kappa B (NF-kB) (AID 2282991). The conditions noted are these: HepG2 Attagene cis-factorial NF-kB reporter mRNA; actives raise or lower the signal. An outline of the steps: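 Multiplexed cis-reporter assay in transiently transfected HepG2. 24 h treatment; RNA isolated, RT-PCR, labelled fragments resolved by CE. DMSO baseline.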

Assay [20] deals with Retinoic acid receptor alpha (Homo sapiens) (UniProt P10276). Put plainly: ATG_RARa_TRANS: Attagene TRANS-FACTORIAL HepG2 Assay for human Retinoic Acid Receptor alpha (RARa) (AID 2283005; active = hit-call score of the fitted dose curve at least 0.9, where 1 is the maximum). An outline of the steps: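 Reporter transcripts, measured by RT-PCR with fluorescent labeling and capillary electrophoresis after 24 h dosing, reflect activity of an exogenous human RARa–GAL4 fusion in transiently transfected HepG2. Fitted for increase relative to DMSO.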

Chain of Peroxisome proliferator-activated receptor gamma (Homo sapiens) (P37231 whole entry, looked up): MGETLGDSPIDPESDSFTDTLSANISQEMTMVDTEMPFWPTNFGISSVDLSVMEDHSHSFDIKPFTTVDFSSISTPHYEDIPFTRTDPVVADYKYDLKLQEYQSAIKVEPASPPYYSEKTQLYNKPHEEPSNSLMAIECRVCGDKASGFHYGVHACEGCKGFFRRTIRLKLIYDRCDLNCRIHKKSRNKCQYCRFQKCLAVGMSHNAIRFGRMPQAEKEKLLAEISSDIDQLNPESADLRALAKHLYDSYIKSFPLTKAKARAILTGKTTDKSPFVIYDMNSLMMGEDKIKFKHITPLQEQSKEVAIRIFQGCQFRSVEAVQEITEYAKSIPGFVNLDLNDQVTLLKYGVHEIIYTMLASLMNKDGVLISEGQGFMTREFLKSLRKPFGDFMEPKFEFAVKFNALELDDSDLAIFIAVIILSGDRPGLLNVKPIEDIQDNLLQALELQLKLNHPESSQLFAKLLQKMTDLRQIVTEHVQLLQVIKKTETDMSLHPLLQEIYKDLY
Chain of human RAR-related Orphan Receptor beta (RORb), RORB (gene 6096) (Q92753 whole entry, looked up, the tested form may be a part): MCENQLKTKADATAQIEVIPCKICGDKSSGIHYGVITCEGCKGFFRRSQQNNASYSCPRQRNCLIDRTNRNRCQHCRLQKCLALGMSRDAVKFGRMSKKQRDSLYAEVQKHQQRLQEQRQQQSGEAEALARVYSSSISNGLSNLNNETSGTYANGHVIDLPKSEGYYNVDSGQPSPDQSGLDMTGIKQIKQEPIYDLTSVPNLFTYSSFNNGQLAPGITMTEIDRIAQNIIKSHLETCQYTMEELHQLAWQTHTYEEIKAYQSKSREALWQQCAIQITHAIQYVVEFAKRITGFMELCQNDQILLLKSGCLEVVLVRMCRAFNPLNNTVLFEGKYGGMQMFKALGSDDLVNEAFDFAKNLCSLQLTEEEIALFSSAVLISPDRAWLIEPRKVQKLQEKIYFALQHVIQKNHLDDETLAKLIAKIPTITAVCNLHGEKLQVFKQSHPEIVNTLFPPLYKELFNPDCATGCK
Chain of human Peroxisome Proliferator-activated Receptor delta (PPARd), PPARD (gene 5467) (Q03181 whole entry, looked up, the tested form may be a part): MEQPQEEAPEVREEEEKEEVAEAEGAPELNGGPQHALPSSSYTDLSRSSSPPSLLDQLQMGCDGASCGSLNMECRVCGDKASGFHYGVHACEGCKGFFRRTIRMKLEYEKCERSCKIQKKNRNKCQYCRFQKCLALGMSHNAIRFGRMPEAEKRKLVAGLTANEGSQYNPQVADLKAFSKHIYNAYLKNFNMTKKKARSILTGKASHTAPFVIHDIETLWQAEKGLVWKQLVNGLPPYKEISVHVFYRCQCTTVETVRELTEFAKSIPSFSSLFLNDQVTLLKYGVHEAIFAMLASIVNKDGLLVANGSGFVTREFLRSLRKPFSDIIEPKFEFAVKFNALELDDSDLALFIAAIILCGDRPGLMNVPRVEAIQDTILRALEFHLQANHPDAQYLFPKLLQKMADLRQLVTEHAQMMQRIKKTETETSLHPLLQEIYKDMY
Chain of Nuclear receptor subfamily 1 group I member 2 (Homo sapiens) (O75469 whole entry, looked up, the tested form may be a part): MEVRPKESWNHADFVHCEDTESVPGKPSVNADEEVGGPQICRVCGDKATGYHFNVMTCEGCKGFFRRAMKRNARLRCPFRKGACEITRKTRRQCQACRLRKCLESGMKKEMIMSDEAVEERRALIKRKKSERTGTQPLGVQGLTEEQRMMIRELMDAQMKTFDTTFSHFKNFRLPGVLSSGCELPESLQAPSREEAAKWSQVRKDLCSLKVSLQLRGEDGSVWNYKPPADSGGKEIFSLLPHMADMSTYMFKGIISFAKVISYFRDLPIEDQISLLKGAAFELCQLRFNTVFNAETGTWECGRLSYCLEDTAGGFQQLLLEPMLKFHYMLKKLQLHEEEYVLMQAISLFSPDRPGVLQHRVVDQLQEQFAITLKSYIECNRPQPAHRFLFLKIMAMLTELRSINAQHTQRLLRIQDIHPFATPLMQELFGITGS
Chain of human RAR-related Orphan Receptor gamma (RORg), RORC (gene 6097) (P51449 whole entry, looked up, the tested form may be a part): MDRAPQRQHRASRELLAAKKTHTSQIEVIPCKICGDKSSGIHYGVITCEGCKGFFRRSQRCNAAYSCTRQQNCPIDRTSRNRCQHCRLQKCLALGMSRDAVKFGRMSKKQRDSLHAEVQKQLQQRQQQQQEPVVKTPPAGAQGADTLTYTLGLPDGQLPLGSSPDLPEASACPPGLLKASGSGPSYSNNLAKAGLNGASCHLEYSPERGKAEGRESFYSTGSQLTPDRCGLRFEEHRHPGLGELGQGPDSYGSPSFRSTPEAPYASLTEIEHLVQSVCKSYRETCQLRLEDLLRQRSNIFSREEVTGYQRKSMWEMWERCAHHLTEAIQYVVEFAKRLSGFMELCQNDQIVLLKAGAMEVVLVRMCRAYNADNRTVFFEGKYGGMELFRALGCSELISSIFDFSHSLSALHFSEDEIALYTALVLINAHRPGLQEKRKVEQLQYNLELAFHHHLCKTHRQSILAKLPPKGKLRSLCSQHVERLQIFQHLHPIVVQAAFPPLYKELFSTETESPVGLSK
Chain of human Retinoic Acid Receptor gamma (RARg), RARG (gene 5916) (P13631 whole entry, looked up, the tested form may be a part): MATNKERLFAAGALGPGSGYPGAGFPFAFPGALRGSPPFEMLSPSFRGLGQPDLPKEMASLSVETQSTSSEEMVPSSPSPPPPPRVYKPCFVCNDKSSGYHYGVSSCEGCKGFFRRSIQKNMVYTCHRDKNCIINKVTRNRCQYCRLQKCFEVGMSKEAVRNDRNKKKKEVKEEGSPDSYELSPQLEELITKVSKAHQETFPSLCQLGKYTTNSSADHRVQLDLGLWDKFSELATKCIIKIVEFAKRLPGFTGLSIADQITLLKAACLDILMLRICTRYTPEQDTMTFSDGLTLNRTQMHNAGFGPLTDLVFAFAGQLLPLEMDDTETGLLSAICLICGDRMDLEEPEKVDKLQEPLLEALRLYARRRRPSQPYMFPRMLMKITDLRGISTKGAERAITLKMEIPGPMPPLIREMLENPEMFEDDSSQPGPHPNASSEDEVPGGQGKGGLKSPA
Chain of Myc proto-oncogene protein (Homo sapiens) (P01106 whole entry, looked up, the tested form may be a part): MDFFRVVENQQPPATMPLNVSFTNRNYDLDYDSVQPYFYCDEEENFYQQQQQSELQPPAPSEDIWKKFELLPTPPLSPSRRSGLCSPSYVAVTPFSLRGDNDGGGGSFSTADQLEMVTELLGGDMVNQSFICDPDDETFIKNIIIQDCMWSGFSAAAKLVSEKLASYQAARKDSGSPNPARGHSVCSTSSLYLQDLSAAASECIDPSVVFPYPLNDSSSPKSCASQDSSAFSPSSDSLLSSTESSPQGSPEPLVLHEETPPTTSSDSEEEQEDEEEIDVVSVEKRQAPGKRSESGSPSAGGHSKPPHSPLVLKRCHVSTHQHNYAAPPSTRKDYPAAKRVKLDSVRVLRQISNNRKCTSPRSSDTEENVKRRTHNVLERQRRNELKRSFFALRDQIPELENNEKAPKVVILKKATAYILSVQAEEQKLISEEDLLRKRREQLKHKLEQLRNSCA
Chain of Cellular tumor antigen p53 (Homo sapiens) (P04637 whole entry, looked up): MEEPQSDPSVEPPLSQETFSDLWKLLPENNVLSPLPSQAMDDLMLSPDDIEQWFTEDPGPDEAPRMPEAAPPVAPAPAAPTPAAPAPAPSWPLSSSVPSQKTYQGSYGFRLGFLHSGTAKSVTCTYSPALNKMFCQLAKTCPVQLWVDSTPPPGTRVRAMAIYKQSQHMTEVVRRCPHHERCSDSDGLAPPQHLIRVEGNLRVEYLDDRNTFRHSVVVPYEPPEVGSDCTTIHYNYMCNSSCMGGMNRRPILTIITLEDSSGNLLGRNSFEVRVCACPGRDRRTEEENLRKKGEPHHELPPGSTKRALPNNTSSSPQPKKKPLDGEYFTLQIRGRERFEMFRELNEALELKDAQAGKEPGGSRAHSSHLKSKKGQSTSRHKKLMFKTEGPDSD
Chain of human Peroxisome Proliferator-activated Receptor alpha (PPARa), PPARA (gene 5465) (Q07869 whole entry, looked up, the tested form may be a part): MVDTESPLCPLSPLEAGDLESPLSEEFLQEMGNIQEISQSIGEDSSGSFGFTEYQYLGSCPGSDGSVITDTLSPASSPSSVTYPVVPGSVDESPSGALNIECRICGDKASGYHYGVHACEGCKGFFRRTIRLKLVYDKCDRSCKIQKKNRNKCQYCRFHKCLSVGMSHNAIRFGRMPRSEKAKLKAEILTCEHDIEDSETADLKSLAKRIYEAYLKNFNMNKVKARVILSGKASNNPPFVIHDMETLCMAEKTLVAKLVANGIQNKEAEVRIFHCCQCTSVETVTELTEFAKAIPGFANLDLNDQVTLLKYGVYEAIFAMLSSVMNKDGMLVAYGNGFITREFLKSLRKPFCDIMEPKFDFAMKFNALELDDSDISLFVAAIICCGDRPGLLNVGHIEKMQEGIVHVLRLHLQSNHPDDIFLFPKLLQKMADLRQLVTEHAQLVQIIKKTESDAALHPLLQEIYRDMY
Chain of human Retinoic Acid Receptor beta (RARb), RARB (gene 5915) (P10826 whole entry, looked up, the tested form may be a part): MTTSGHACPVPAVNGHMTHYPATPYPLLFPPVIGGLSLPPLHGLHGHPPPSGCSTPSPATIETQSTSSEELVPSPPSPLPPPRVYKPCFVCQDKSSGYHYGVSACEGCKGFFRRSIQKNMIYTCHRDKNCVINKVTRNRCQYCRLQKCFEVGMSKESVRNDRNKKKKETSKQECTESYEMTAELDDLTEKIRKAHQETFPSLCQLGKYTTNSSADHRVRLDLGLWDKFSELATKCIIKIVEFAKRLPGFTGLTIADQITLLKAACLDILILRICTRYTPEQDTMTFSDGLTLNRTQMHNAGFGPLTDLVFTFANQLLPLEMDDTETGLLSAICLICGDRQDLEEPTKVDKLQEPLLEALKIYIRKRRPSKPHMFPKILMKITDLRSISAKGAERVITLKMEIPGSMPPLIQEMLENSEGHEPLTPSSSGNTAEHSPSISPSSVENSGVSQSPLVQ

As to `NC(CO)(CO)CO`, the result in assay [1], in [2], in assay [3], in [4], in assay [5] and in [6] was inactive. For the same molecule, the result in assay [7] and in assay [8] was inactive.

Regarding `O=C1CCCN1CCO`, the molecule was called inactive in assay [1], in [2], in [3], in [4], in [5] and in assay [9]. For the same molecule, the outcome in assay [10], in [11], in [12], in assay [13], in assay [14] and in assay [15] was inactive. Also, the result in assay [8] was inactive.

One may read the AC50 as the concentration at which the activity in the assay is half-maximal. With `CC(C)CCCC(C)CC=O` (centres undefined), the molecule was called inactive in [1], in [2], in [3], in [4], in [5] and in assay [16]. The result in assay [17], in assay [14], in assay [15] and in assay [8] was inactive. In addition, in [6], the AC50 was 45.8 µM (active).

As for `C1=Cc2ccccc2C1`, the call in [1], in [2], in [4], in assay [5], in [6] and in assay [16] was inactive. In addition, the call in [18], in assay [15] and in assay [8] was inactive. Besides, the AC50 in assay [3] was 19.8 µM (active); in assay [17] it was 67.4 µM (active); in assay [14] it was 6.06 µM (active).

Take `COCCOCCOCCOCCOC`: the result in [1], in assay [2], in [3], in assay [4], in [5] and in assay [6] was inactive. Besides, the call in [16] and in [14] was inactive.

`CCCCCC(C)O` (centres undefined): the call in assay [1], in assay [2], in assay [19], in assay [4], in assay [7] and in assay [15] was inactive.

With `CC(C)(C)C(=O)C=Cc1ccc(Cl)cc1`, the AC50 in [1] was 48.8 µM (active); in assay [4] it was 26.3 µM (active); in assay [5], 59 µM (active); in assay [6], 24.7 µM (active); in [17], 26.6 µM (active); in assay [14], 26.2 µM (active). In assay [8], the AC50 was 24.4 µM (active). Further, the call in assay [2] and in [3] was inactive.

With `CCCCNc1ccc(NCCCC)c2c1C(=O)c1ccccc1C2=O`, the result in assay [1], in [2], in assay [4], in [5], in assay [9] and in assay [10] was inactive. Further, the result in assay [11], in [12], in assay [13], in assay [17], in assay [14] and in assay [8] was inactive. In addition, in [3], the AC50 was 1.47 µM (active).

As to `O=C(Nc1ccccc1)c1ccccc1O`, the result in assay [1], in assay [2], in assay [3], in assay [5], in assay [6] and in assay [16] was inactive. Besides, the molecule was called inactive in assay [20], in assay [14] and in [18]. Moreover, the AC50 in assay [4] was 48.3 µM (active); in assay [17], 55.9 µM (active).

As to `CC1=Nc2ccc3ccccc3c2C1(C)C`, the molecule was called inactive in [1], in [2], in assay [4], in assay [5], in [6] and in assay [18]. Also, the AC50 is 100 µM (active) in assay [3], 40.5 µM (active) in assay [17] and 2.65 µM (active) in assay [14].

In the case of `OCCNCc1ccccc1`, the call in [1], in assay [2], in assay [3], in assay [4], in assay [5] and in [6] was inactive. Besides, the call in assay [16], in [15] and in assay [8] was inactive.
